Test results taken from PubChem BioAssay AID1903 (Southern Research Specialized Biocontainment Screening …, 2009).
The whole screen tested about 310,000 compounds, of which about 1,200 (0.39%) were called active. How the calls were made is not given here. Not all results are given here. Measured potencies and affinities stand elsewhere.

Each compound was assayed against Large T antigen (Simian virus 40) (UniProt P03070) (assay: TAg ATPase/helicase activity blockers – biochemical (AID 1903)). Conditions: SV40 large T antigen ATPase/helicase inhibition assay; at 20 µM; active compounds read high.
Chain of Large T antigen (Simian virus 40) (P03070 whole entry, looked up): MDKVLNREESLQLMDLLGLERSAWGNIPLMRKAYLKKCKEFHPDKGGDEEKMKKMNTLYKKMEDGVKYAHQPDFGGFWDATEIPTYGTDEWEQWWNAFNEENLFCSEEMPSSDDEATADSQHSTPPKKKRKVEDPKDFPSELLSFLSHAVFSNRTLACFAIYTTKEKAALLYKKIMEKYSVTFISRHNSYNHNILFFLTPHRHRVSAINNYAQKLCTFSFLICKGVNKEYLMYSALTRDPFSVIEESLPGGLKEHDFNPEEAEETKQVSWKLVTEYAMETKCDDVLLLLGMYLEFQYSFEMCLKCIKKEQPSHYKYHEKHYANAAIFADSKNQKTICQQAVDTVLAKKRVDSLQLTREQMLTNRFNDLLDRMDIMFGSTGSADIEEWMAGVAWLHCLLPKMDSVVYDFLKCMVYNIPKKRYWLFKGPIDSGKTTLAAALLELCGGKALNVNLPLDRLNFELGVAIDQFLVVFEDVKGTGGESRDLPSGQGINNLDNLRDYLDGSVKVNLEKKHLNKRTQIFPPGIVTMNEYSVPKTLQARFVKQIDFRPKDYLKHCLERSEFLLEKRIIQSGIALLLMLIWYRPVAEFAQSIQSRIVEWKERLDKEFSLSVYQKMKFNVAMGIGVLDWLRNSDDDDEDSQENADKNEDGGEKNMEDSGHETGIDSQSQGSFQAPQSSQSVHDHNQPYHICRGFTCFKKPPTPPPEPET

inhibition, inactive:
CC(=O)c1ccc(OC(=O)C(CCS(C)(=O)=O)N2C(=O)c3ccccc3C2=O)cc1 (stereo not drawn) 3.15%, COc1ccc(NC(=O)C(CCS(C)(=O)=O)N2C(=O)c3ccccc3C2=O)cc1 (stereo not drawn) 11.7%, CCOC(=O)N1CCN(C(=O)CC(C)S(=O)(=O)c2cc3c(cc2C)NC(=O)CO3)CC1 (stereo not drawn) 6.54%, Cc1ccc(-n2c(SCC(=O)OC(C)C)nnc2-c2ccncc2)cc1 9.08%, O=c1[nH]c2ccccc2c2ccccc12 11.7%, Cc1cc(=O)c2ccccc2s1 23.3%, O=C1Nc2ccc(F)cc2C12SCCS2 -3.17%, O=c1[nH]c2ccc(F)cc2[nH]c1=O 22.1%, CC(=O)N1CCN(c2cc(N3CCc4ccccc4C3)c(F)cc2[N+](=O)[O-])CC1 29.4%, COc1ccc(C(=O)O)cc1N1C(=O)Nc2ccccc2N1O 13.6%, O=C(NCc1cccs1)C1CC(O)CN1C(=O)Nc1ccccc1 (stereo not drawn) 3.53%, Nc1ccc(-c2nc3ccccc3[nH]2)cc1 6.85%, Nc1ccccc1Nc1nc2ccccc2[nH]1 26.5%, COc1ccc(CCNC(=O)c2cn(C)c3ccc(S(=O)(=O)N4CCOCC4)cc3c2=O)cc1OC 5.2%, C=CCNS(=O)(=O)c1ccc(OC)c(C)c1 1.44%, CCCN1C(=O)/C(=C/c2ccc(C)s2)NC1=S 8.4%, O=C(/C=C/c1ccc([N+](=O)[O-])s1)N1CCN(c2ccccc2)CC1 16%, CCN1C(=O)/C(=C/c2ccc(C)s2)NC1=S 11.9%, O=C(N/N=C/c1ccc([N+](=O)[O-])s1)C(O)c1ccccc1 (stereo not drawn) 4.11%, CN(C(=O)/C=C/c1ccc([N+](=O)[O-])s1)c1ccccc1 -0.18%, O=c1oc(/C=C/c2ccc([N+](=O)[O-])s2)nc2ccccc12 6.31%, CCCCc1c(C(=O)O)cc(OC)cc1C(=O)O 12.1%, O=C(CSc1nc(O)cc(=O)n1-c1ccc(Cl)c(Cl)c1)Nc1ccc(Cl)cc1Cl 28.9%, Cn1nccc1C(=O)N1CCC(Cc2ccccc2)CC1 11.7%, COC(=O)CC1C(=O)NCCN1C(=O)Nc1ccc(Cl)c(Cl)c1 (stereo not drawn) 4.47%, CCC(C)NC(=O)CCc1c(C)nc2c(c(C)nn2-c2ccccc2)c1C (stereo not drawn) 6.67%, CC(=O)c1c(C)oc2ccc(N(C(C)=O)S(=O)(=O)c3cccc4cccnc34)cc12 10.6%, FC(F)(F)c1ccc(Cl)c(NC2=NCCCCC2)c1 7.53%, CC(C)OC(=O)C(C(=O)C(F)(F)F)c1cc(NS(=O)(=O)c2ccc3ccccc3c2)c2ccccc2c1O (stereo not drawn) 15.1%, COc1cc(/C=N/n2nnnc2N)ccc1OC(C)=O 12.9%, CCOc1cc(/C=N\n2nnnc2N)ccc1O 33.9%, COc1ccc(/C=N/n2nnnc2N)cc1OC 11.7%, CCOc1ccc(/C=N/n2nnnc2N)cc1OCC 5.4%, O=C(NCc1ccccn1)c1ccc(Cl)c(S(=O)(=O)N2CCCCC2)c1 6.41%, COc1ccc(CNC(=O)C2CCN(S(=O)(=O)N3CCCCC3)CC2)cc1 7.96%, NC(=O)c1cc(S(=O)(=O)N2CCN(c3ccc([N+](=O)[O-])cc3)CC2)cs1 14.4%, CCOC(=O)c1cnc2cc(F)c(F)cc2c1N1CCOCC1 0.2%, O=C(COc1c(Cl)cc(Cl)cc1Cl)c1ccc(Cl)cc1 2.07%, CC(=O)Nc1ccc(NS(=O)(=O)c2ccc3c(c2)oc(=O)n3C)cc1 10.1%, Cc1ccc(NS(=O)(=O)c2ccc3c(c2)oc(=O)n3C)cc1 6.64%, Cc1ccc(NC(=O)CN2C(=O)c3ccccc3S2(=O)=O)c(C)c1 10.7%, CN(C)c1ccc(CNCC2CCCO2)cc1 (stereo not drawn) 7.34%, COCC(=O)Nc1ccc(N(C)C)cc1 33.7%, CCCNC(=O)C(=O)Nc1ccc(N(C)C)cc1 18.4%, CN(C)c1ccc(C(=O)NCC2CCCO2)cc1 (stereo not drawn) 5.69%, CC1CCN(C(=O)Cn2c(=O)n(CCCC(=O)NCc3ccco3)c(=O)c3sccc32)CC1 8.64%, O=C(Nc1ccccc1C(=O)Nc1ccccc1)c1cccs1 5.41%, Cc1c(C(=O)Nc2cc(S(=O)(=O)N3CCOCC3)ccc2N2CCOCC2)oc2ccccc12 0.37%, CCC(CC)C(=O)Nc1nnc(S(=O)(=O)N(CC)c2ccc(OC)cc2)s1 3.96%, Cc1ccc(S(=O)(=O)N2CCOCC2)cc1C(=O)c1nccn1C 8.29%, CC1=C/C(=N\OS(=O)(=O)c2ccccc2)C=CC1=O 26.7%, Cc1ccc(S(=O)(=O)ON=C2CCN(S(=O)(=O)c3ccccc3)CC2)cc1 1.39%, CCc1nnc(NC(=O)CSc2nnc(Cc3cc(=O)[nH]c(=O)[nH]3)n2-c2ccc(OC)cc2)s1 3.92%, NC(=NCCc1c[nH]c2ccccc12)NS(=O)(=O)c1ccc(F)cc1 -1.17%, CCCNCc1cc(OC)c(OCC(=O)NCCc2ccccc2)cc1Br 6.19%, COc1cccc(NC(=S)N2CCCC2c2ccc(OC)c(OC)c2)c1 (stereo not drawn) 12.4%, O=c1c2ccccc2sn1-c1ccc(S(=O)(=O)N2CCCC2)cc1 9.42%, O=C(O)c1ccccc1NS(=O)(=O)c1cccc(C(F)(F)F)c1 9.6%, O=C(O)c1ccccc1NS(=O)(=O)c1ccc2ccccc2c1 -0.61%, Cc1ccc(-c2nn(C)c(=O)c3ccccc23)cc1S(=O)(=O)N1CCCC1 0.12%, CN(C)S(=O)(=O)c1cccc(N2C(=O)CC3(CCCCC3)CC2=O)c1 7.26%, CCn1nc(C(=O)OCc2cccc(S(=O)(=O)N(C)C)c2)c2ccccc2c1=O 8.67%, O=C1CC(c2ccc(O)c(O)c2)Oc2cc(O)cc(O)c21 (stereo not drawn) 45.5%, CC(C)=CCc1c(O)ccc2c1OC(c1ccc(O)c(O)c1)CC2=O (stereo not drawn) 17%, Cc1ccc(OCCCCN2CCC(C)CC2)c(Br)c1 3.72%, O=C1/C(=C\c2ccc(Br)o2)Cc2ccccc21 6.99%, Cc1ccc(C=C2C(=O)c3ccccc3C2=O)o1 12.7%, O=C(COc1ccc(F)cc1F)N1CCCCCCC1 1.37%, Oc1cccc(NC(=S)Nc2ccccc2)c1 21.3%, Cc1cccc(OCC(=O)Nc2ccc(N3CCCC3)cc2)c1C -18.4%, COc1ccc(NC(=S)NC(=O)c2ccccc2Cl)cc1 9.58%, O=C(NC(=S)Nc1ccccc1O)c1ccccc1Cl 13.8%, O=C(O)c1ccc(NC(=S)NC(=O)c2cncc(Br)c2)cc1 13.1%, O=C(NC(=S)Nc1ccc(Cl)cc1)c1cncc(Br)c1 10.2%, CCOc1ccc(-c2ccc3nnc(SCC(=O)NCC4CCCO4)n3n2)cc1 (stereo not drawn) 20.9%, c1ccc2cc(Cn3ccnc3)ccc2c1 5.43%, C/C(=N\NC(=O)COc1ccc(C)cc1[N+](=O)[O-])c1cccs1 15%, N#Cc1ccc(CSc2nc(N)cc(N)n2)cc1 -0.44%, CCOCCCn1c(=O)c2ccccc2n2c(=S)[nH]nc12 31.1%, Cn1c(=O)c2ccccc2n2c(=S)[nH]nc12 1.39%, CC(C)CCn1c(=O)c2ccccc2n2c(CN3CCCC3)nnc12 15.1%, CC(C)CCn1c(=O)c2ccccc2n2c(CCl)nnc12 12.5%, O=C(Nc1ccc(S(=O)(=O)Nc2ncccn2)cc1)c1cnc(Cl)c(Cl)c1 24.8%, Cc1ccn(CCC(=O)Nc2ccc(-c3ccno3)cc2)n1 10.3%, C=C(c1cccc2ccccc12)P(=O)(O)O 8.15%, CCOC(=O)c1c(NC(=O)COC(=O)c2nc(Cl)ccc2Cl)sc(C(=O)N(C)C)c1C 3.76%, Cc1ccc(NC(=O)c2ccc(COc3ccccc3)o2)nc1 -5.11%, Cc1nc2ncccn2c1-c1csc(Nc2ccccc2)n1 16.1%, Fc1ccc(Nc2nc(-c3cccnc3)cs2)cc1 6.02%, CCN(CC)c1ccc(Nc2nc(-c3cccnc3)cs2)cc1 20.5%, Cc1ccc(Nc2nc(-c3c(C)nc4ncccn34)cs2)cc1 17.2%, O=S(=O)(c1cccs1)N1CCC2(CC1)OCCN2S(=O)(=O)c1ccccc1 11.8%, CN(Cc1c(C(=O)N/N=C/c2ccccc2)nnn1-c1nonc1N)c1ccccc1 -1.98%, Cc1c(C(=O)N2CC(C)OC(C)C2)[nH]c2ccc(Br)cc12 (stereo not drawn) 0.93%, CCOC(=O)C(NCc1ccc(OC)cc1)(NC(C)=O)C(F)(F)F (stereo not drawn) 0.08%, O=Cc1ccccc1OCCOc1ccc([N+](=O)[O-])cc1 26.7%, O=C1NC(=O)/C(=C\c2ccccc2OCc2ccc([N+](=O)[O-])cc2)N1 16%, C=CCn1c(-c2cccc(Cl)c2)n[nH]c1=S 4.07%, CCCCCC(=O)NNC(=S)NC(C)=O 7.61%, Cc1ccc(S(=O)(=O)N2CCN(Cc3cc(C(C)C)ccc3O)CC2)cc1 -1.91%, COc1cc(NC(=O)CN2CCN(S(=O)(=O)c3ccc(C(C)C)cc3)CC2)cc(OC)c1 4.71%, CC(C)(C)C(=O)CN1CCN(S(=O)(=O)c2ccc(F)cc2)CC1 1.15%, CCOc1ccc(C(=O)CN2CCN(S(=O)(=O)c3ccc(F)cc3)CC2)cc1 6.42%
